Source: PubChem
Hits are enriched below; roughly 5.1% of the tested compounds scored in any of these assays.
Tau fibril ThT: qHTS for Inhibitors of Tau Fibril Formation, Thioflavin T Binding | Potency, µM (highest dose often 57.4 µM), for the others: at the top dose activity, negative = inhibition, hits mostly inhibitors | Microtubule-associated protein tau (Homo sapiens), P10636 | AID 1460, 2008 | recombinant tau K18 P301L, heparin-induced fibrillization, ThT fluorescence | 270,000 compounds, 2.1% hits; also: potency is read from the fitted curve at half-maximal effect; nearly all actives have a fitted effect of over 55% in size
Target sequence (P10636 561-689 P618L limits assumed): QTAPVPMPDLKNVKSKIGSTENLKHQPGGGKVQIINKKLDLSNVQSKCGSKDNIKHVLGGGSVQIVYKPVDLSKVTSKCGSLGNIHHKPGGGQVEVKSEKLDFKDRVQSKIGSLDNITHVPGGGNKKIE
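Fibril formation assay: tau K18 P301L at 15 uM with trace Alexa 594 label, heparin inducer 20 uM, pH 7 sodium acetate buffer, 37 C for 6 hr; endpoint ThT signal.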
KDM4E inh: qHTS Assay for Inhibitors of Human Jumonji Domain Containing 2E (JMJD2E) | Lysine-specific demethylase 4E (Homo sapiens), B2RXH2 | Potency, µM (titrated, usually from 57.1 µM), for the others: top-dose activity change, negative = inhibition, most hits filed as inhibitors | JMJD2E catalytic domain, FDH-coupled NADH fluorescence (FDH is formaldehyde dehydrogenase) | 230,000 compounds, 1.6% hits; active = well fitted inhibition curve with a large enough effect, not every such curve was filed as active; inconclusive = small, poorly fitted or top-dose-only effect, or another doubt; inactive = no such curve, though single readings can be large or run the other way;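 also: potency is read from the fitted curve at half-maximal effect; 0% = wells with enzyme and -100% = buffer wells without enzyme; nearly all actives have a fitted effect of over 50% in size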
Target sequence (B2RXH2 1-337 limits assumed): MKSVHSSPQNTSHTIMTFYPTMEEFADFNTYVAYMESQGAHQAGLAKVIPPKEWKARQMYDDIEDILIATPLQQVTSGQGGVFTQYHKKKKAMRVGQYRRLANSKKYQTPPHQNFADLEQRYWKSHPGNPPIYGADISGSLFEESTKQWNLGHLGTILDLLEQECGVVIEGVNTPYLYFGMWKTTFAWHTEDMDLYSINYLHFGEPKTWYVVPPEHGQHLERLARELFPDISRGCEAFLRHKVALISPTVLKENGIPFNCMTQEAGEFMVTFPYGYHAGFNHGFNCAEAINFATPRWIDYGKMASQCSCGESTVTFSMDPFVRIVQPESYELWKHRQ
Tau fluor cs: Counterscreen qHTS for Inhibitors of Tau Fibril Formation, Fluorescence Polarization; tau K18 P301L Alexa594 fluorescence, heparin fibrillization; Potency, µM (highest dose often 57.7 µM), without a hit: at the top dose activity change, negative = decrease; 280,000 compounds, 0.93% hits; AID 1463, 2008; also: potency is read from the fitted curve at half-maximal effect; nearly all actives have a fitted effect of over 55% in size
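Human tau K18 P301L (15 uM unlabeled, 0.24 uM Alexa 594-labeled) in 100 mM sodium acetate pH 7 with 20 uM heparin, 6 hr at 37 C. ThT 30 uM added, 1 hr ambient; Alexa 594 FP and total fluorescence read at 555/632 nm.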
NPSR antagonist: qHTS Assay for Antagonists of the Neuropeptide S Receptor: cAMP Signal Transduction; CHO-NPSR cells, cAMP TR-FRET, antagonist mode; AID 1461, 2008; Potency, µM (highest dose often 38.3 µM), without a hit: at the top dose activity change, negative = inhibition, most hits filed as inhibitors; 220,000 compounds, 1% hits; Q6W5P4; also: potency is read from the fitted curve at half-maximal effect; nearly all actives have a fitted effect of over 50% in size
Tau FP inhib: qHTS for Inhibitors of Tau Fibril Formation, Fluorescence Polarization | 280,000 compounds, 0.39% hits | Microtubule-associated protein tau (Homo sapiens), P10636 | K18 P301L tau heparin fibrillization, Alexa594 FP, 6 h | Potency, µM (doses to about 57.7 µM), for the others: top-dose activity, negative = inhibition, hits mostly inhibitors | AID 1468, 2008; also: potency is read from the fitted curve at half-maximal effect; nearly all actives have a fitted effect of over 55% in size
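Human K18 P301L fragment (15 uM unlabeled plus 0.24 uM Alexa 594-labeled) in 100 mM sodium acetate pH 7 with compound, aggregation induced by 20 uM heparin for 6 hr at 37 C. ThT (30 uM) added for 1 hr, then Alexa 594 FP read.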
PNC inhibitor: High Content Assay for Compounds that inhibit the Assembly of the Perinucleolar Compartment; PC3M PTB-GFP, PNC prevalence imaging, 16 h; stronger effect = lower value; activity change (PNC), negative = inhibition, % at 10 µM; 140,000 compounds, 3.1% hits; AID 2417, 2010;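 active = readout at or below -70, meaning at least 70% loss of cells showing the perinucleolar compartment, a nuclear body marking cancer cells; inconclusive = readout between -30 and a set limit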;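 also: plate controls were DMSO wells for no effect and camptothecin positive control wells for full effect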
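Compounds are pinned in duplicate onto adhered PC3M cells stably expressing GFP-tagged PTB and incubated 16 h at 37 C. Cells are then fixed, nuclei stained with Hoechst, and PNC-positive cells counted.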
Numbers without * were called inactive; u = inconclusive; x = no result given; ! = not confirmed by another sample; [ ] = another dose, or the depositor's remark. Unless noted, calls follow the shape of the dose curve; as a rule, active = well fitted curve in the direction sought with a large enough effect; inconclusive = small, poorly fitted or top-dose-only effect, or another doubt; inactive = no such curve, though single readings can be large; an effect the other way counts as inactive or inconclusive. Unless noted, % is scaled to controls: 0 for no effect and ±100 for the full control effect.

SMILES	Tau fibril ThT	KDM4E inh	Tau fluor cs	NPSR antagonist	Tau FP inhib	PNC inhibitor
O=C1NC(=O)C(=Cc2ccc(Oc3ccc([N+](=O)[O-])cc3)cc2)C(=O)N1	13µM*	6%	-8%	-5%	u	x
CC(C)C[C@H]1C(=O)N2CCCC2[C@]2(O)O[C@](NC(=O)[C@@H]3C=C4c5cccc6[nH]cc(c56)CC4N(C)C3)(C(C)C)C(=O)N12 (stereo partly specified)	13µM*	u	u	u	u	-5
Cc1[nH]n(-c2ccccc2)c(=O)c1C(c1cccc([N+](=O)[O-])c1O)c1c(C)[nH]n(-c2ccccc2)c1=O	7.9µM*	0%	u	1%	-9%	u
CCOc1cc2[nH]c(=O)n(CCCC(=O)N3CCN(c4cccc(Cl)c4)CC3)c(=O)c2cc1OCC	u	x	-29%	x	11%	x
O=C(N/N=C/c1c(O)n(-c2cccc3ccccc23)c(=O)[nH]c1=O)c1ccncc1	-13%	13µM*	-3%	20%	-9%	x
Cc1ccc2ccccc2c1NC(=O)CNC1CCCCC1	-4%	1%	-9%	5%[46.1 µM]	3%	68
O=C1NC(=O)N(c2ccc3c(c2)OCO3)C(=O)/C1=C\c1ccsc1	x	u	-10%	6%	0%	x
O=C1/C(=C\c2ccccc2)C[C@@]2(O)[C@H]3Cc4ccc(O)c5c4[C@@]2(CCN3CC2CC2)[C@@H]1O5	-11%	-4%	7%	x	u	x
CC(C)=CCCC1(C)C=Cc2c(O)c3c(c(CC=C(C)C)c2O1)OC12C(=CC4CC1C(C)(C)OC2(C/C=C(/C)C(=O)O)C4=O)C3=O (stereo unspecified)	22µM*	u	-16%	x	u	x
C[C@]12CC[C@@H](O)CC1CCC1C2CC[C@]2(C)C(=O)CC[C@@H]12 (stereo partly specified)	-17%	1%	-13%	-16%[46.1 µM]	-5%	x
C[C@@H]1CC([C@H](O)CC2CC(=O)NC(=O)C2)C(=O)[C@@H](C)C1 (stereo partly specified)	-11%	x	-11%	x	-7%	x
CCC(=O)OC1CCC2C3CCc4cc(O)ccc4C3CC[C@]12C (stereo partly specified)	u	-17%	u	x	u	x
CCOc1ccc(N(C(C)C(=O)Nc2cc(Cl)ccc2OC)S(C)(=O)=O)cc1 (stereo unspecified)	u	x	u	x	-12%	x
CCn1c(O)c(N=Nc2ccc(S(=O)(=O)N3CCOCC3)cc2)c(=O)n(CC)c1=S	8.9µM*	9%	-28%	u	-12%	x
CCOC(=O)c1ccc(N2C(=O)c3n[nH]c(-c4cccs4)c3C2c2ccc(C(C)(C)C)cc2)cc1 (stereo unspecified)	-2%	x	-20%	x	u	x
Cc1cc(C)cc(N2C(=O)NC(=O)/C(=C\c3cccn3-c3ccc(Cl)cc3)C2=O)c1	-3%	4%	-12%	5µM*	-11%	u
C(=C/c1ccccc1)/CN1CCN(CCOC(c2ccccc2)c2ccccc2)CC1	-17%	-2%	-11%	x	-1%	x
CCN(CC)C(=O)c1c(C)[nH]c(=S)c(C#N)c1-c1ccco1	u	u	-7%	11%	-9%	x
Cc1ccc(-c2nc(S(=O)(=O)c3ccc(C)cc3)c(SCC(=O)Nc3ccc(F)cc3)o2)cc1	-2%	x	u	x	u	x
CC[C@H]1C(=O)OC[C@H]1Cc1cncn1C	x	4%[25.5 µM]	x	x	x	x
COC(=O)C(C)Oc1cc(C)cc2oc(=O)c3c(c12)CCCC3 (stereo unspecified)	-6%	u	-3%	u	-3%	-22
Cc1ccc(-n2c(O)c(/C=N/NC(=O)c3ccncc3)c(=O)[nH]c2=O)cc1C	u	22µM*	-8%	8%	1%	u
COc1ccc2c(c1)CCC1C2CC[C@@]2(C)C1CC[C@@H]2NCCCCCCN1C(=O)C=CC1=O (stereo partly specified)	-13%	-1%	-4%	5%[46.1 µM]	10%	x
CC[n+]1c(-c2ccccc2)c2cc(N)ccc2c2ccc(N)cc21	4µM*	u	u	x	11µM*	x
CCOc1ccc(N2C(=O)NC(=O)/C(=C\c3cc(OC)c(OC)cc3[N+](=O)[O-])C2=O)cc1	14µM*	x	-24%	-20%	u	-3
SMILES	Tau fibril ThT	KDM4E inh	Tau fluor cs	NPSR antagonist	Tau FP inhib	PNC inhibitor
CC(C)C[C@H]1C(=O)N2CCC[C@H]2[C@]2(O)O[C@](NC(=O)[C@@H]3C=C4c5cccc6[nH]c(Br)c(c56)CC4N(C)C3)(C(C)C)C(=O)N12 (stereo partly specified)	u	u	u	1.6µM*	0%	28
COc1cc(C=C2C(=O)NC(=O)NC2=O)ccc1OCc1ccc([N+](=O)[O-])cc1	u	u	-27%	-25%	u	x
CC(=O)C1=C(O)[C@@H]2[C@@H]3c4c[nH]c5cccc(c45)C[C@@H]3C(C)(C)N2C1=O	-14%	13µM*	-9%	x	-8%	x
c1ccc(N2CCN(c3ncnc4c3nc3n4CCCCC3)CC2)cc1	u	x	-15%	x	10%	x
c1ccc2sc(C3(N4CCCC4)CCCCC3)cc2c1	-9%	x	-5%	x	1%	x
Nc1c(C(=O)NCc2ccco2)c2nc3ccccc3nc2n1CCN1CCOCC1	u	u	u	-19%[46.1 µM]	5%	u
COc1ccc(-c2nc3ccccc3c(=O)o2)cc1	u	25µM*	-15%	-16%	1%	x
O=C1NC(=S)N(Cc2ccco2)C(=O)/C1=C\c1cccs1	13µM*	14µM*	u	-15%	u	x
COc1ccc2c(c1O)-c1cc(O)cc3c1[C@@H](C2)N(C)CC3	-16%	x	-18%	x	0%	x
CCCCC/C=C\C/C=C\C/C=C\C/C=C\CCCC(=O)O	28µM*!	28µM*!	u	x	u	x
NCCc1c[nH]c2ccccc12	-6%	2%	-7%	-10%[46.1 µM]	3%	2
CC(C)[C@@]1(NC(=O)[C@@H]2C=C3c4cccc5[nH]cc(c45)C[C@H]3N(C)C2)O[C@@]2(O)[C@@H]3CCCN3C(=O)[C@H](Cc3ccccc3)N2C1=O	13µM*	u	u	-51%	u	35
CCN(C(=O)CN1CC=C(c2ccccc2)CC1)c1c(N)n(Cc2ccccc2)c(=O)[nH]c1=O	-7%	-12%	4%	-2%	1%	x
O=C(O)[C@H]1C[C@@H]1[C@H](NP(=O)(c1ccccc1)c1ccccc1)c1ccccc1	-1%	-4%	-9%	13%	-6%	-82*
COc1ccc(CC2NC[C@H](O)[C@H]2OC(C)=O)cc1 (stereo partly specified)	-8%	7%	-6%	x	-3%	x
COc1ccccc1N1C(=O)NC(=O)/C(=C/c2ccc([N+](=O)[O-])s2)C1=O	x	u	u	-1%	32µM*	x
COc1ccc2[nH]cc(CCN=C(NC(=O)c3ccccc3OC)Nc3nc(C)cc(C)n3)c2c1	u	x	u	x	10%	x
O=C1Nc2ccccc2Sc2ccccc21	14%	-2%	11%	24%	2%	x
COc1ccc(-n2[nH]c3c4c(ncc3c2=O)CCCCC4)cc1	u	x	-17%	x	u	x
CN(C)[C@@H]1C(=O)C(C(N)=O)=C(O)[C@@]2(O)C(=O)C3=C(O)c4c(O)cccc4[C@@](C)(O)[C@H]3[C@H](O)[C@@H]12	6.3µM*	u	u	-16%	11µM*	33
